From PubChem BioAssay (Tox21)
“And” between values parts separate entries of the source, which are not always exact repeats. Equal values may be shown once. Results filed as inconclusive are left out. Unmarked numbers belong to inactive results. The source made the active and inactive calls. Calls follow the shape of the dose curve; as a rule, active = well fitted curve in the direction sought with a large enough effect in the repeat runs; inconclusive = weak or mixed curves; inactive = no such curve, though single readings can be large; an effect the other way counts as inactive or inconclusive.

Assay: qHTS assay to identify small molecule antagonists of the estrogen related receptor (ERR) signaling pathway - cell viability counter screen (AID 1224818); also: potency is read from the fitted curve at half-maximal effect;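 also: viability measured after 17.5 h of compound exposure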
Details: ERR reporter cell line viability counter screen; series mostly up to 46.1 µM; viability change, negative = cytotoxic: at the top concentration
Procedure, shortened: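 Quantitative high-throughput viability counter screen in ERR cells. Compounds (DMSO) incubated 17.5 h at 37 C; read-out was CellTiter-Fluor fluorescence.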
% is scaled to controls: 0 for no effect and ±100 for the full control effect.

Structure (SMILES)	Potency	viability change, negative = cytotoxic
Cc1cc2c(C(C)C)c(O)c(O)c(C=O)c2c(O)c1-c1c(C)cc2c(C(C)C)c(O)c(O)c(C=O)c2c1O	10.2 µM (active)	
CCCCNc1c(C(=O)OCC)c(C)nc2c1cnn2CC		-2.98%
O=C(Oc1ccccc1)c1cccc(C(=O)Oc2ccccc2)c1		7.58% [at 92.2 µM]
Cc1cn[nH]c1		15.2%
CCOC(=O)N1CCC(=C2c3ccc(Cl)cc3CCc3cccnc32)CC1		-18.3%
O=C(NO)c1ccccc1		1.89% [at 92.2 µM]
Cc1ccc(N)cc1O		-15.1% [at 92.2 µM]

Assay: qHTS assay to identify small molecule agonists of the estrogen related receptor (ERR) signaling pathway (AID 1224820)
Details: ERR reporter cell line, luciferase agonist mode; series mostly up to 46.1 µM; activation: at the top concentration
Procedure, shortened: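 An ERR cell line provided by NTP was seeded at 2,000 cells per well and allowed to settle for 6 h before compounds in DMSO were added. After 18 h at 37 C, luciferase activity was measured by One-Glo luminescence.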

Structure (SMILES)	activation
Cc1cc2c(C(C)C)c(O)c(O)c(C=O)c2c(O)c1-c1c(C)cc2c(C(C)C)c(O)c(O)c(C=O)c2c1O	-72.9%
CCOC(=O)N1CCC(=C2c3ccc(Cl)cc3CCc3cccnc32)CC1	-55.4%
O=C(NO)c1ccccc1	-28% [at 92.2 µM]

Assay: qHTS assay to identify small molecule antagonists of the estrogen related receptor signaling pathway with the pleiotropic PPARgamma coactivator (PGC) cell viability counter screen (AID 1224822)
Details: ERR/PGC reporter cell line viability counter screen; series mostly up to 46.1 µM; viability change, negative = cytotoxic: at the top concentration
Procedure, shortened: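 Cytotoxicity in the PGC/ERR cell line is assessed with CellTiter-Fluor, read as fluorescence intensity 30 min after reagent addition, following 17.5 h compound treatment at 37 C.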

Structure (SMILES)	viability change, negative = cytotoxic
CCCCNc1c(C(=O)OCC)c(C)nc2c1cnn2CC	-7.08%
Cc1cn[nH]c1	12.4%
CCOC(=O)N1CCC(=C2c3ccc(Cl)cc3CCc3cccnc32)CC1	0.8%
O=C(NO)c1ccccc1	3.92% [at 92.2 µM]
Cc1ccc(N)cc1O	1.67% [at 92.2 µM]

Assay: qHTS assay to identify small molecule antagonists of the estrogen related receptor (ERR) signaling pathway from Tox21 library - cell viability counter screen (AID 1224834); also: nearly all actives have a fitted effect of over 30% in size; also: potency is read from the fitted curve at half-maximal effect
Details: ERR reporter cells viability, CellTiter-Fluor, 17.5 h; series mostly up to 92.4 µM; viability change, negative = cytotoxic: at the top concentration
Procedure, shortened: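 Compounds in DMSO were pinned onto ERR cells that had been incubated for 6 h, and the plates were held at 37 C for 17.5 h. CellTiter-Fluor reagent was then added and fluorescence was measured after 30 min.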

Structure (SMILES)	viability change, negative = cytotoxic	Potency
CCCCCCCCCCCCCCCC	-0.433%	
Cc1cc2c(C(C)C)c(O)c(O)c(C=O)c2c(O)c1-c1c(C)cc2c(C(C)C)c(O)c(O)c(C=O)c2c1O		13.3 µM (active)
CCCCNc1c(C(=O)OCC)c(C)nc2c1cnn2CC	-13.1% [at 42.5 µM]	
C/C=C/C=N/NC(=O)c1ccncc1	-3.91% [at 42.5 µM]	
O=S(=O)(O)CCCN1CCOCC1	1.31%	
CSc1c(Cl)c(Cl)c(Cl)c(Cl)c1Cl	-1.24%	
ClC/C=C\CCl	3.67%	
CC1=C(/C=C/C(C)=C/C=C/C(C)=C\C=O)C(C)(C)CCC1		51.6 µM (active)
O=C(Oc1ccccc1)c1cccc(C(=O)Oc2ccccc2)c1	-0.335%	
Cc1cn[nH]c1	4.76% [at 42.5 µM]	
O=C(c1ccccc1)c1cc(Cl)ccc1O	-12.9%	
CO[C@H]1C=CO[C@@]2(C)Oc3c(C)c(O)c4c(O)c(cc(O)c4c3C2=O)NC(=O)/C(C)=C\C=C/[C@H](C)[C@H](O)[C@@H](C)[C@@H](O)[C@@H](C)[C@H](OC(C)=O)[C@@H]1C		61.6 µM (active)
COc1cc(C(=O)NS(=O)(=O)c2ccccc2C)ccc1Cc1cn(C)c2ccc(NC(=O)OC3CCCC3)cc12	-5.92% [at 42.5 µM]	
NCCCCCCNCCCCCCN	-4.22%	
c1cc2c3c(c1)ccc1cccc(c13)C2	0.0413%	
CCOC(=O)N1CCC(=C2c3ccc(Cl)cc3CCc3cccnc32)CC1		24.3 µM (active) and 29.8 µM (active)
CCN(CC)CCSC(=O)C(c1ccccc1)c1ccccc1	-7.29% [at 42.5 µM]	
CCCCCCCCCCCCCOP(=O)(O)O	0.208%	
Cc1nc(Nc2ncc(C(=O)Nc3c(C)cccc3Cl)s2)cc(N2CCN(CCO)CC2)n1		13.3 µM (active)
C(=C/c1ccccc1)/c1ccccc1	0.795%	
COC(=O)[C@]1(C)CCC[C@@]2(C)[C@H]1CC=C1C=C(C(C)C)CC[C@@H]12	-2.28%	
C=C1C(C)(C)[C@@]2(Cl)C(Cl)[C@]1(Cl)C(Cl)(Cl)C2(Cl)Cl (stereo partly specified)		67.3 µM (active)
COC(=O)CC#N	-8.12%	
CCN1CCN(c2cc(-c3ccc(F)cc3)c3c(n2)CCCCCC3)CC1	0.165% [at 19 µM]	
C[C@@H]1CC[C@H]2C(C)(C)[C@H]3C[C@@]12CC[C@@]3(C)O	-3.26%	
CC(COC(=O)c1ccccc1)OC(=O)c1ccccc1 (stereo unspecified)	-4.65%	
